Source: PubChem (National Center for Advancing Translational Sciences (NCATS))
HP1b chromo inh: HP1-beta chromodomain-methylated histone interaction inhibition | 0.56% of 390,000 active | AID 540317 | P83916 | AlphaScreen HP1-beta / biotin-H3K9me3 peptide binding | Potency, µM (series often up to 114 µM), usual class: inhibitors; further: nearly all actives have a fitted effect of over 70% in size
Target sequence (P83916 whole entry, looked up): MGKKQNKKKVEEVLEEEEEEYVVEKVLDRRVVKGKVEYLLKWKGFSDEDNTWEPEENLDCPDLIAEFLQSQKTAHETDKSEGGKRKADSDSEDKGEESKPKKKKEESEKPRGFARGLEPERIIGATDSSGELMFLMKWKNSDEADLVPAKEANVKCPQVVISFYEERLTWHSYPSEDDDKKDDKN
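HP1-beta protein (50 nM final) preincubated 30 min at room temperature with biotinylated H3(1-18)K9me3 peptide (50 nM) in PBS pH 7.4, 0.01% Tween-20, then compound added for 30 min. AlphaScreen streptavidin donor/nickel chelate acceptor beads (10 ug/mL final), 30 min dark, luminescence read.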
BAZ2B inh: blocks human BAZ2B; Q9UIF8; AlphaScreen BAZ2B-H3K14Ac peptide displacement; Potency, µM (top dose mostly 114 µM), most hits filed as inhibitors; 4.4% of 360,000 active; further: nearly all actives have a fitted effect of over 60% in size
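In this displacement format the biotinylated H3(5-23) peptide acetylated at Lys14 serves as ligand at 50 nM, with BAZ2B at 50 nM in PBS pH 7.4 containing 0.01% Tween-20. Donor and acceptor beads are 10 ug/mL final.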
Sfp PPTase inh: blocks B. subtilis Sfp PPTase activity; Q9F4F7; Biochemical Sfp PPTase activity, qHTS; Potency, µM, most hits filed as inhibitors; 3.5% of 310,000 active; AID 1490;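 further: the enzyme is Sfp with the accession as filed and its product quenches rhodamine fluorescence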
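Compounds were incubated with enzyme (final 15 nM) for 15 min at room temperature before substrate addition started the reaction. Fluorescence at 525 nm excitation, 598 nm emission was recorded immediately and after 30 minutes.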
JMJD2A Tudor: inhibitors of human JMJD2A Tudor domain | 4.4% of 390,000 active | O75164 | AID 504339 | AlphaScreen JMJD2A-Tudor / H3K4me3 peptide binding | Potency, µM (series often up to 114 µM), hits mostly inhibitors; further: nearly all actives have a fitted effect of over 50% in size
G9a inh: blocks human histone lysine methyltransferase G9a; Potency, µM (top dose mostly 102 µM), hits mostly inhibitors; G9a H3K9 monomethylation, AlphaScreen, 2 h; 8.8% of 350,000 active; AID 504332; further: nearly all actives have a fitted effect of over 75% in size
Target sequence (Q96KQ7 913-1193 limits assumed): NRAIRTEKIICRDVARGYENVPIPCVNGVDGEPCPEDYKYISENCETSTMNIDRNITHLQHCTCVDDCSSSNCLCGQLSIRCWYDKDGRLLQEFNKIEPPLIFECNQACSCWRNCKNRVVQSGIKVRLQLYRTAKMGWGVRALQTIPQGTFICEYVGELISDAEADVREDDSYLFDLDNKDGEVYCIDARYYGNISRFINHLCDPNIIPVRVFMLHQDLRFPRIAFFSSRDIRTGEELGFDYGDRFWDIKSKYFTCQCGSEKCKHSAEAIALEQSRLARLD
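Step 1: enzyme (final 20 nM) with compound, 15 min RT. Step 2: substrate peptide 500 nM and SAM 20 uM, 2 h RT. Step 3: anti-H3K9me1 antibody and AlphaScreen beads, 10 min, then plate read.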
L3MBTL1 inh: L3MBTL1 (human) inhibition. Q9Y468. AlphaScreen L3MBTL1–H3K9me1 peptide binding. Potency, µM (top dose mostly 57.1 µM), usual class: inhibitors. 0.66% of 230,000 active. AID 485360; further: nearly all actives have a fitted effect of over 60% in size
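AlphaScreen assay: L3MBTL1 (50 nM final) was preincubated 30 min at room temperature with biotinylated H3(1-15)K9me1 peptide (75 nM final), then 30 min with library compounds; streptavidin donor and nickel chelate acceptor beads (10 ug/mL final) added, 30 min dark.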
A number is an active result; . = inactive; ? = inconclusive; / = no result shown; [ ] = dose if it differs, or a comment. Rows were chosen to be rich in hits. Some 12% of all compounds tested hit in one or more screens of this group. The call rests on the fitted dose curve; in most records, active means well fitted curve in the direction sought with a large enough effect; inconclusive means small, poorly fitted or top-dose-only effect, or another doubt; inactive means no such curve, though single readings can be large; an effect the other way counts as inactive or inconclusive.

SMILES | HP1b chromo inh | BAZ2B inh | Sfp PPTase inh | JMJD2A Tudor | G9a inh | L3MBTL1 inh
C=CC[C@H](CC(=O)NCCO)C(=O)NCCOC(=O)[C@@H](CC=C)Cc1ccc(F)cc1 | . | / | / | . | / | .
O=C1NC2c3c(Cl)sc(Cl)c3C(=O)C2O1 (stereo not drawn) | . | / | / | 56.2µM | / | /
CCn1ccnc1CN(C)Cc1cn(-c2cc(C)ccc2C)nc1-c1ccccc1 | . | ? | ? | ? | 50µM | .
O=S(=O)(c1ccc(Cl)s1)N1CCN(C/C=C/c2ccccc2)CC1 | ? | ? | . | 1µM | 14µM | .
CCN(CC)c1ccc(S(=O)(=O)N2CCOCC2)cc1NC(=O)COC(=O)/C=C/c1ccco1 | . | / | / | . | / | /
O=C(NCCCN1CCOCC1)c1sc2cc(Cl)ccc2c1Cl | . | . | . | . | . | .
Cc1cc(OC(C)C(=O)N2CCN(CCc3ccccn3)CC2)ccc1Cl (stereo not drawn) | . | . | / | . | . | /
CC1(C)OC2CC(=O)OCC23C1CC(=O)C1(C)C3CC[C@@]2(C)[C@H](c3ccoc3)OC(=O)C3OC312 (stereo partly drawn) | / | / | . | / | . | /
CCc1nnc2n1N=C(c1ccc(Cl)cc1)CS2 | . | . | . | . | . | /
Cc1sc(NC(=S)Nc2ccc(F)cc2)c(C(N)=O)c1C | . | . | 20µM | .[11.4 µM] | 28µM | .
CCc1ccc(-c2csc(-c3cc4cc(Br)ccc4oc3=O)n2)cc1 | . | . | / | . | . | /
NC(=O)C1CC2(NC(=O)NC2=O)c2cc(F)ccc2O1 (stereo not drawn) | / | / | . | / | .[12.7 µM] | /
COc1ccccc1OCC#CCn1ccnc1 | ? | 18µM | . | 5.6µM | 3.2µM | .
CCOC(=O)c1sc(=S)n(C)c1N | . | . | . | . | . | .
O=C(NCc1cccs1)Nc1ccc2c(c1)OCO2 | . | . | . | . | ? | .
CCCc1sc(C(=O)Nc2nnc(C3CC3)s2)cc1CC | . | . | / | . | ? | .
CC1CCc2nc3ccc(S(=O)(=O)N4CCC(C(=O)NC(C)c5ccccc5)CC4)cc3c(C(=O)O)c2C1 (stereo not drawn) | . | ? | . | . | 50µM | /
COc1ccc(/C=N/N2CCN(Cc3ccc(C)cc3)CC2)cc1Br | ? | 35.5µM | . | 50.1µM | 44.7µM | .
CC(C)Sc1nnc(-c2c[nH]c3ccccc23)n1C | . | . | . | . | . | /
COc1cc(/C=N/Nc2ccccn2)cc(OC)c1O | . | . | 35.5µM | . | 28.2µM | /
COC(=O)CC1Oc2ccc(Cl)cc2-n2cc(-c3ccc(F)cc3)nc21 (stereo not drawn) | . | . | / | . | . | /
COc1cc(/C=N/N2CCN(c3ccccc3)CC2)cc(OC)c1OC(C)=O | ? | 45µM | . | 56µM | .[0.501 µM] | .[2.29 µM]
CC(Cc1ccc(O)c(O)c1)C(C)Cc1ccc(O)c(O)c1 (stereo not drawn) | ? | / | 40µM | 22µM | / | /
Clc1ccc(N=c2ssnc2Cl)nc1 | . | . | . | . | . | ?
Cc1cc2c(s1)c1cnn(Cc3ccc(F)c(F)c3F)c(=O)c1n2C | / | / | / | . | / | /
SMILES | HP1b chromo inh | BAZ2B inh | Sfp PPTase inh | JMJD2A Tudor | G9a inh | L3MBTL1 inh
O=C1CCc2cc(S(=O)(=O)Nc3cccc(C(F)(F)F)c3)ccc2N1 | / | / | / | . | / | /
O=S(=O)(Nc1ccc(-c2ccc(N3CCCCCC3)nn2)cc1)c1ccc(C(F)(F)F)cc1 | . | . | / | . | . | /
Cc1ccc(Nc2nnc(SCC(=O)Nc3cccc(S(=O)(=O)NC4=NCCCCC4)c3)s2)cc1 | . | ? | . | . | .[2.33 µM] | .
O=C1C(Cl)=C(Nc2cccc(O)c2)C(=O)N1Cc1ccccc1 | ? | ? | . | 45µM | 35µM | .
CC(=O)c1ccc2c(c1)N(CCCN1CCC(CCO)CC1)c1ccccc1S2 | . | . | . | . | . | .
Cc1ccc(C(=O)CSc2nc(C(C)C)nc3ccccc23)cc1 | . | . | 39.8µM | . | . | .
Clc1cccc(OCCCn2ccnc2)c1 | . | . | . | . | / | .
O=C(CCN1CCOCC1)N/N=C/c1cc(Br)cc(Br)c1O | . | 56µM | . | ? | / | .
O=C(CNC(=O)c1ccc(Br)o1)NNC(=O)COc1ccccc1Cl | . | . | / | . | . | .
NC(C(=O)O)c1ccc(P(=O)(O)O)cc1 (stereo not drawn) | / | / | 56µM | / | . | /
CCN1CCCC1CNC(=S)Nc1ccc(C(C)=O)cc1 (stereo not drawn) | . | . | . | . | 39.8µM | .
COc1cc(C2C3=C(Nc4ncnn42)c2ccccc2CC3)cc(OC)c1OC (stereo not drawn) | . | . | . | . | 32µM | .
COCCN1C(=O)C(=O)/C(=C(/O)c2ccc(S(=O)(=O)N3CCCCC3)cc2)C1c1ccc(O)c(OC)c1 (stereo not drawn) | . | . | . | 89µM | 71µM | /
COC(=O)c1cc(C#N)c(SCc2ccccc2)nc1C | . | . | . | . | . | /
CC(=O)c1cccc(NC(=S)Nc2cccc3ccccc23)c1 | . | . | . | . | ? | /
CCC1(C)Cc2c(sc3[nH]c(=O)[nH]c(=O)c23)CS1 (stereo not drawn) | . | . | 22.4µM | . | ? | .
CSc1cccc(-c2nnc(NC(=O)c3cccc(N4C(=O)CCC4=O)c3)o2)c1 | . | ? | / | ? | . | .
Cc1cccc(NC(=O)CSCC(=O)N(C)Cc2ccc(Cl)c(Cl)c2)c1 | . | . | / | . | .[12.7 µM] | .
O=C(Nc1nncs1)c1cc(-c2ccncc2)nc2ccc(Cl)cc12 | . | . | . | . | 50.1µM | /
CCOCCCNC(=O)Cc1ccc(OC)c(OC)c1 | . | . | . | . | . | .[11.4 µM]
Cc1ccc(NC(=O)CSc2nnc(-c3ccc([N+](=O)[O-])cc3)o2)c(C)c1 | . | ? | / | . | . | /
O=c1c(-c2ccco2)[n+]([O-])c2ccccc2n1OCc1ccccc1 | ? | . | ? | 50µM | 6.3µM | /
Cc1ccc(-n2nc(C(=O)N3CCN(c4ccccc4F)CC3)c(=O)n(C)c2=O)cc1 | . | . | / | . | . | /
CCOC(=O)Cn1c(=O)n(C2CCCCC2)c2nc(-c3cccc(C)c3)nc(C(N)=O)c21 | . | . | / | . | . | /
COc1cc(C)c(NC(=S)Nc2cccc(Cl)c2)cc1OC | ? | . | 45µM | . | 89µM | .
